Screening data as filed in PubChem.
This is one part of a sample in which hits are shown more often than they occur.
FAK inh: blocks human focal adhesion kinase activity; inhibition, %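 (tested at 7 µM)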; 97,000 compounds, 0.84% hits; biochemical FAK kinase activity assay; Q05397; AID 727; in the data active = inhibition above about 19%;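 also: 0% = DMSO and 100% = reference compound high control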
D1 allo mod: D1 dopamine receptor (human) allosteric modulation; B-score at 10 µM; P21728; AID 641; 58,000 compounds, 5.9% hits; HEK293 D1, CRE-luciferase, dopamine EC30 potentiation; actives deviate in either direction;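 active = luminescence count or its row- and column-corrected plate score outside the 99.7% band of the plate's sample wells, on either side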
Target sequence (P21728 whole entry, looked up): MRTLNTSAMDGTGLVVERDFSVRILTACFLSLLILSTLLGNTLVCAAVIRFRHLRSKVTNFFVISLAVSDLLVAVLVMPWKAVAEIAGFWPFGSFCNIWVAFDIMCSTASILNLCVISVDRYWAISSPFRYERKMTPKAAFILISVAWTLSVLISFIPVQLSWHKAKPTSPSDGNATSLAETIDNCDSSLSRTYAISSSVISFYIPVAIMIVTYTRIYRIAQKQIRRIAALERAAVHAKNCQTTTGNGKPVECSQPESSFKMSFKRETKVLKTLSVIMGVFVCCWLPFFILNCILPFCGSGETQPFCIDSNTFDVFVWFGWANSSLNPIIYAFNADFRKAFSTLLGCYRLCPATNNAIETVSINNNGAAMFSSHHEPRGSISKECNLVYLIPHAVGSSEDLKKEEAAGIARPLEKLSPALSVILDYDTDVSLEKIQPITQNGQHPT
CD11b adhes enh: increases human CD11b/CD18 adhesion to fibrinogen; P05107+P11215; K562 CD11b/CD18 adhesion to fibrinogen, ATPlite luminescence; activation, % at 10 µM; 93,000 compounds, 0.07% hits; AID 1499;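 active = 10 µM primary screen giving 50% or more activity, confirmed by 40% or more on retest at that dose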
hDAT+cocaine: human DAT dopamine uptake with cocaine, either direction | B-score at 10 µM | Q01959 | 110,000 compounds, 1.3% hits | LLC-PK1 hDAT cells, [14C]-dopamine uptake with cocaine IC80; actives deviate in either direction;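 active = Z score or B-score, a plate-position-corrected score, falls beyond the plate's 99.7% confidence bounds, in either direction; inactive = both scores lie inside the 99.7% bounds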;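 also: scored against the spread of the other compound wells on the same plate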
PTK2B oligo ant: antagonists of human Pyk2 oligomerization; Q14289; Q293 cells, Pyk2 FERM NanoBiT luminescence; active compounds read low; z-score (the deposit names both 25 µM and 10 µM); 99,000 compounds, 0.83% hits;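 active = Z-score of -3 or lower, scaled per plate to the spread of control and sample wells; inactive = z-score above -3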;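 also: negative z-score means lost luminescence so less FERM oligomerization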
Mac1 fbg inh: blocks human CD11b/CD18 adhesion to fibrinogen; K562 CD11b/CD18 adhesion to fibrinogen, ATPlite luminescence; Mn2+ added to activate the integrin; inhibition, % at 10 µM; 93,000 compounds, 0.54% hits;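 active = primary inhibition of 50% or more at 10 µM, then 40% or more on retest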
D1 PAM confirm: D1 receptor (human) allosteric modulation, confirmed | shares compounds with D1 allo mod | HEK293 D1 CRE-luciferase, dopamine EC30 potentiation; active compounds read high | luminescence at 10 µM | 2,200 compounds, 88% hits | AID 642;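 active = luminescence in either of two replicates above the same-plate mean plus 3 SD of the low-dose dopamine control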
D1 no dopamine: secondary test of D1 modulators: activity without dopamine; shares compounds with D1 allo mod; HEK293 D1 CRE-luciferase, luminescence, no dopamine; active compounds read high; luminescence at 10 µM; 1,900 compounds, 0.8% hits; in the data active = luminescence above about 3900
Isoprot counter: isoproterenol response counter-screen activity for D1 modulators | shares compounds with D1 allo mod | HEK293 D1 CRE-luciferase, isoproterenol EC30 counter-screen | calls only at 10 µM | 2,200 compounds, 63% hits | AID 647;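 active = luminescence in either replicate above plate mean of wells with a partly effective reference agonist dose plus 3 SD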;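 also: isoproterenol raises cAMP through native beta-adrenoceptor Gs so signal bypasses D1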
An asterisk follows results filed as active; i = inactive; x = no result shown; + = active, no number.

SMILES	FAK inh	D1 allo mod	CD11b adhes enh	hDAT+cocaine	PTK2B oligo ant	Mac1 fbg inh	D1 PAM confirm	D1 no dopamine	Isoprot counter
CC(=O)Oc1c2occc2cc2ccc(=O)oc12	-1.0	x	-3.4	0.00933	-0.37	28.8	x	x	x
COc1ccc(C(=O)n2nc(-c3ccccc3)nc2N)cc1OC	1.5	6.13*	2.4	0.246	2.04	21.1	15096*	1896	+
CCCC(=O)Nc1nnc(SCC(=O)NCc2ccco2)s1	x	x	0.9	x	x	-10.0	x	x	x
COc1ccc(C(=O)Nc2nc(-c3cccs3)c(NC(C)=O)s2)cc1	-0.4	x	x	-1.47	0.11	x	x	x	x
CCOC(=O)C(=CNc1cccc(N)n1)C(=O)OCC	1.5	x	-2.8	-0.686	-1.21	4.8	x	x	x
CCOC(=O)Cn1c(S(=O)(=O)Cc2ccccc2Cl)nc(-c2ccccc2)c1-c1ccccc1	4.8	x	-1.6	0.272	-2.21	4.1	x	x	x
Cn1c(=O)c2c(SCc3ccccc3)nc(-c3ccco3)nc2n(C)c1=O	x	3.25*	-4.6	-0.000937	x	-39.1	12880*	1832	i
CCc1nnc(NC(=O)Nc2ccccc2OC)s1	2.1	-0.0867	0.3	-0.993	-0.93	-5.6	x	x	x
COc1ccc(C(=O)CN2CCN(S(=O)(=O)c3cccc([N+](=O)[O-])c3)CC2)cc1	x	x	2.5	x	x	-11.8	x	x	x
COc1cc(N2C(=O)NC3CC2(C)Oc2ccc(Br)cc23)cc(OC)c1OC (configuration not stated)	x	0.904	x	x	x	x	x	x	x
COc1nc(NCCC2=CCCCC2)nc(OC)n1	0.1	7.19*	3.7	-0.297	-0.19	3.9	8312*	1712	+
CCC(C(=O)NC1CCCC1)N(C(=O)Cn1nnc(-c2ccc(OC)c(OC)c2)n1)C1CCCCC1 (configuration not stated)	0.8	6.84*	-3.9	1.72	0.63	3.3	9072*	1456	+
CCn1cc(C(=O)OCc2ccccc2)c(=O)c2ccc(C)nc21	3.6	5.85*	-0.3	1.26	-0.04	-11.9	9156*	1600	i
N#Cc1c(N2CCN(C(=O)c3ccco3)CC2)nc(-c2ccccc2)c2c1CCCC2	4.2	2.78*	2.6	0.376	-1.38	8.0	13716*	1492	+
CCCC(=O)Nc1ccc(-c2nc3cc(C)c(C)cc3o2)c(O)c1	-5.4	0.27	68.2	-1.06	-0.69	-31.2	x	x	x
CC(C)C(NS(=O)(=O)c1ccc2c3c(cccc13)C(=O)N2)C(=O)O (configuration not stated)	-1.6	6.96*	1.8	0.0288	x	-13.4	5048	x	i
CCCCn1c(=O)nc2n(-c3ccccc3)c3ccccc3cc-2c1=O	2.7	x	-0.5	2.24	-1.06	7.2	x	x	x
CCn1ncc(C2=NOC(C(=O)Nc3ccc4c(c3)OCO4)C2)c1C (configuration not stated)	x	4.57*	-8.2	0.536	1.68	2.0	7668*	1584	i
CN1CCN(c2ncnc3c2sc2nc(N4CCOCC4)c4c(c23)CCC4)CC1	-1.1	-0.321	x	x	x	x	x	x	x
COC(=O)CSc1nnc(-c2cccs2)n1-c1ccc(Cl)cc1	-0.7	2.83*	-4.2	0.734	0.35	-31.8	9056*	x	+
O=c1c(F)cn(C2CCCO2)c(=O)n1Cc1c(F)cccc1Cl (configuration not stated)	-3.5	6.17*	-1.2	-0.237	0.27	-8.8	8312*	1800	+
Cc1ccc2nc(Nc3ccc4[nH]c(=O)[nH]c4c3)c(-n3nc(C)cc3C)nc2c1	-1.4	0.194	30.0	0.138	-1.23	0.0	x	x	x
O=S(=O)(c1cccs1)N1CN(Cc2cccs2)c2nc3ccccc3nc21	-2.1	3.82*	0.3	-0.0284	0.14	-27.7	15624*	1724	+
CCCn1c(C)cc(C(=O)CSc2nnc3n(CCC)c(=O)c4ccccc4n23)c1C	x	-1.54	-2.1	x	x	-3.1	x	x	x
CCOc1ccccc1C1C(C#N)=C(N)SC(N)=C1C#N	-2.7	-0.0886	-4.6	x	-1.48	4.9	x	x	x
SMILES	FAK inh	D1 allo mod	CD11b adhes enh	hDAT+cocaine	PTK2B oligo ant	Mac1 fbg inh	D1 PAM confirm	D1 no dopamine	Isoprot counter
CCOC(=O)CCn1c2nc(C)cc(C)c2c(=O)n1-c1ccccc1	-3.2	2.24*	0.3	0.327	0.36	-3.4	5272	1496	i
CC(C)Cc1nc(N2CCN(C(=O)C(C)C)CC2)c(C#N)c2c1CCC2	4.9	4.51*	-3.8	1.75	-0.74	22.2	7400*	1544	i
CCOc1ccc(C2C(C#N)=C(N)SC(N)=C2C#N)cc1OCC	x	5.43*	-1.0	-0.0116	-0.38	1.4	13032*	1560	+
Cc1c(C)c2ccc(OC3CCCCC3=O)cc2oc1=O (configuration not stated)	x	2.46*	1.0	x	1.48	-13.6	6564*	1492	i
CC1(C)Cc2c(C#N)c(NC3CCCCC3)nc(-c3ccco3)c2CO1	x	3.42*	2.0	1.4	x	-4.0	8368*	1616	i
O=C(N/N=C/c1ccc2cccc(OCc3ccccc3)c2n1)c1ccc(Br)cc1	-1.5	x	x	x	-2.4	x	x	x	x
CC1Cc2cc(C3(O)C(=O)c4ccccc4C3=O)ccc2N1 (configuration not stated)	-0.4	x	-2.1	0.122	1.16	-2.0	x	x	x
O=C(NCc1ccc(F)cc1)c1cnn2ccccc12	-4.6	x	-1.0	-0.453	x	-6.2	x	x	x
CCC(=O)N1CCc2cc(OC)c(OC)cc2C1COc1ccc(C(=O)OC)cc1 (configuration not stated)	-0.4	15*	3.2	0.224	-1.26	0.9	20996*	3492	+
O=C(NCCNC(=O)C(c1ccccc1)c1ccccc1)c1ccco1	-1.4	5.31*	4.4	0.794	1.08	-3.9	6392*	x	i
COc1ccc(-c2noc(CSc3nc(-c4ccccc4)cc(=O)[nH]3)n2)cc1OC	1.2	7.55*	57.7	0.144	-1.43	-10.9	7928*	x	+
CSc1nnc(C)c(=O)n1COC(=O)c1ccc(S(=O)(=O)N2CCCC2)cc1	x	x	-0.6	x	x	26.7	x	x	x
O=C(CSc1ccccc1C(=O)NCc1ccccc1)NC1CCCCCCC1	x	x	-1.4	x	-0.38	-6.1	x	x	x
CCn1cc(C(=O)OCc2cccc(Br)c2)c(=O)c2ccc(C)nc21	1.5	6.6*	-0.9	1.06	-0.05	-4.6	14972*	1524	+
